# Laboratory results as given in PubChem BioAssay AID435000 (NMMLSC, 2010).
# The list shows a part of the results. The source made the active and inactive calls.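 How the source made its calls: active means fluorescence response below 15%; inactive means the rest.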
# Assay: DHE quenching or ROS scavenging interference in aged yeast, artefact control for yeast caloric restriction mimetic project, S. cerevisiae BY4741, flow cytometry (AID 435000);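 further: percent of the mean fluorescence averaged over all compound wells on the plate; lower means stronger quenching of DHE signal or ROS scavenging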
# Settings: at 10 µM, active compounds read low
row,Compound,fluorescence response
1,CN1CCN(C(=S)SCC(=O)Nc2ccc(Cl)cc2C(=O)c2ccccc2)CC1,104% (inactive)
2,C[C@]12CCC3C(CC[C@H]4C[C@@H](O)CC[C@]34C)C1C[C@@H](O)[C@H]2O (some centres not stated),99% (inactive)
